# Screening results deposited in PubChem by National Center for Advancing Translational Sciences (NCATS).
# The list is not random: actives were taken first. Their share in the collection is about 11%.
# AmpC inh no detg: inhibitors of E. coli AmpC beta-lactamase without detergent; P00811; AmpC nitrocefin hydrolysis, absorbance 480 nm, 0.0001% Triton; Potency, µM (top dose mostly 57.1 µM), without a hit: top-dose activity change, negative = inhibition, actives largely listed as inhibitors; hit rate 0.52% among 330,000;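 also: plate controls were no compound for no effect and no enzyme for full effect; nearly all actives have a fitted effect of over 20% in size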
# Target sequence (P00811 whole entry, looked up): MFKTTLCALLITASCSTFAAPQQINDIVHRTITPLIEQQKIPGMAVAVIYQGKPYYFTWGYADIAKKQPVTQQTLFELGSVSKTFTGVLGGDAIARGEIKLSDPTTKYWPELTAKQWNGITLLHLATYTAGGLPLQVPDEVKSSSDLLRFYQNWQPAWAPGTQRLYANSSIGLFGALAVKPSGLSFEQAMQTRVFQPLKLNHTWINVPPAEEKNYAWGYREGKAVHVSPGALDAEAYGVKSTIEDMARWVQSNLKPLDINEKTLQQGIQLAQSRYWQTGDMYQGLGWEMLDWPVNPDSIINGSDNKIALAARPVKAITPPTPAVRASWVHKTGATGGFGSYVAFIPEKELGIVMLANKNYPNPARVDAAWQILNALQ
#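 AmpC (5.3 nM in the dispensed reagent) in 20 mM phosphate pH 7.0 with 0.01% (detergent screen) or 0.0001% Triton X-100 was preincubated with compounds for 15 min at room temperature. Nitrocefin was then added from an 800 uM solution, and hydrolysis was followed at 480 nm.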
# HCV inhibitor: blocks hepatitis C virus | Huh7.5.1 HCVcc-Cre infection, luciferase reporter, 44 h | hit rate 3.4% among 340,000 | Potency, µM (series often up to 41.8 µM), for the others: at the highest dose activity change, negative = inhibition, actives largely listed as inhibitors
#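 HCVcc-Cre virus at an moi near 0.5 was added right after compound to cells cultured 4 h from seeding (1,000 cells/well). Luciferase activity was determined 44 h later, 15 min after substrate addition at RT.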
# Pf growth 48h: P. falciparum growth inhibition at 48 hours (one generation); Potency, µM (titrated, usually from 28.7 µM), without a hit: at the highest dose activity change, negative = inhibition, actives largely listed as inhibitors; AID 504832; hit rate 5.9% among 310,000; P. falciparum luciferase growth in erythrocytes, 48 h
#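 Luciferase-expressing P. falciparum in infected erythrocytes (2% hematocrit, 0.1% parasitemia final) in RPMI 1640/0.5% Albumax were exposed to compound for 48 hours at 37 C, 5% CO2; growth read as luminescence.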
# AMA1-RON2 inh: AMA1-RON2 (P. falciparum) interaction inhibition | AlphaScreen AMA1-biotinylated RON2 peptide binding | Potency, µM (highest dose often 58.2 µM), for inactives: at the top dose activity change, negative = inhibition, most hits filed as inhibitors | hit rate 0.2% among 360,000;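 also: 0% = vehicle wells and -100% = peptide control; nearly all actives have a fitted effect of over 45% in size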
#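 AMA1 (3D7) with his tag at 25 nM final met compounds first, then biotinylated RON2 peptide at 25 nM; detection used donor plus acceptor beads, 10 µg/mL apiece, read by AlphaScreen after 30 min at room temperature.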
# AmpC inh detg: inhibitors of E. coli AmpC beta-lactamase with detergent | hit rate 0.041% among 370,000 | AmpC hydrolysis of nitrocefin, absorbance 480 nm, 0.01% Triton | P00811 | Potency, µM (highest dose often 114 µM), for the others: top-dose activity change, negative = inhibition, usual class: inhibitors | AID 485294;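 also: 0% = no-compound wells and -100% = no-enzyme wells; nearly all actives have a fitted effect of over 25% in size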
#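 AmpC (5.3 nM in the dispensed reagent) in 20 mM phosphate pH 7.0 with 0.01% (detergent screen) or 0.0001% Triton X-100 was preincubated with compounds for 15 min at room temperature. Nitrocefin was then added from an 800 uM solution, and hydrolysis was followed at 480 nm.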
# Pf growth 96h: P. falciparum growth inhibition at 96 hours; P. falciparum luciferase reporter growth, 96 h; AID 504834; Potency, µM (doses to about 28.7 µM), for the others: at the highest dose activity change, negative = inhibition, actives largely listed as inhibitors; hit rate 6.9% among 320,000
#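 P. falciparum expressing integrated firefly luciferase, in erythrocytes at 2% hematocrit, 0.05% parasitemia, incubated with compounds 96 h at 37 C, 5% CO2. Growth inhibition read as loss of luminescence; two-generation exposure targets delayed-death apicoplast inhibitors.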
# * hit, by the source's call; ? = inconclusive; · = no result shown; [ ] = remark or other dose. Calls follow the shape of the dose curve; as a rule, active = well fitted curve in the direction sought with a large enough effect; inconclusive = small, poorly fitted or top-dose-only effect, or another doubt; inactive = no such curve, though single readings can be large; an effect the other way counts as inactive or inconclusive. Unless noted, % is scaled to controls: 0 for no effect and ±100 for the full control effect; potency is read from the fitted curve at half-maximal effect.
SMILES,AmpC inh no detg,HCV inhibitor,Pf growth 48h,AMA1-RON2 inh,AmpC inh detg,Pf growth 96h
O=C(CN1C(=O)NC2(CCc3ccccc32)C1=O)c1ccccc1 (stereo unspecified),-10%,30%,-8%,0%,-1%,12%
CCC(C(=O)Nc1cc(OC)c(NC(=O)c2ccccc2)cc1OC)c1ccccc1 (stereo unspecified),-14%,11µM*,-16%,0%,0%,?
COCCn1c(C)cc(C(=O)COC(=O)c2ccc(S(=O)(=O)N(C)C)cc2)c1C,3%,-2%,·,-10%,·,·
CCOc1ccc(/C=N/NC(=S)Nc2c(C)cccc2C)cc1,-27%,?,·,69%,-6%,2.6µM*
COc1cccc(C(=O)N(Cc2cc3cc(C)ccc3[nH]c2=O)CC2CCCO2)c1 (stereo unspecified),54%,-5%,9.3µM*,2%,10%,·
CC(C)CN1CCN(Cc2cn(C)c3ccccc23)CC1CCO (stereo unspecified),-10%,-7%,-7%,1%,-13%,?
COc1ccc(-n2c(SCC(=O)Nc3cc(C)cc(C)c3)nc3c(oc4ccccc43)c2=O)cc1,·,·,·,·,24%,·
COc1c(F)c(F)cc2c(=O)c(C(=O)O)cn(C3CC3)c12,-2%,16%,5%[0.00184 µM],-8%,-1%,31%
CC(C)(C)c1nc(SCC(=O)Nc2nc3c(s2)CCCC3)c2ccccc2n1,-21%,?,1.2µM*,2%,-4%,?
COc1ccc(-c2nc3c(c(SCC(=O)N4CCCCC4)n2)Cc2c(CO)cnc(C)c2O3)cc1,·,·,·,·,19%,·
CCC(=O)Nc1cccc(C(=O)Nc2nccs2)c1,-15%,-9%,39%,25%,0%,121%
CC(=O)n1cc([C@@H]2C=C(C(=O)NCc3ccccc3)O[C@H](OCc3ccc(CO)cc3)C2)c2ccccc21,7%,?,12µM*,-3%,13%,5.2µM*
O=C(COc1ccccc1)N1CCN(S(=O)(=O)c2ccc(Cl)cc2)CC1,2%,9%,·,5%,-3%,?
CCOC(=O)N1CCc2c(sc3nc4n(c(=O)c23)N=C(c2ccc(OC)cc2)CS4)C1,-2%,-8%,0.47µM*,-2%,0%,?
Cc1ccc2scc(N3CCCCC3)c(=O)c2c1,·,·,·,·,-3%,·
Cc1ccc(C(=O)Nc2ccc(NC(=O)c3cccs3)cc2)cc1[N+](=O)[O-],-27%,-20%,14%,-3%,0%,13%
CC1=C(C(=O)Nc2cccc(C(F)(F)F)c2)C(c2ccccn2)n2ncnc2N1 (stereo unspecified),·,·,·,·,7%,·
CCN(CC)CCNC(=O)CSc1nc2nc(C)c(Cc3ccccc3)c(C)n2n1,·,·,·,·,11%,·
CNC(=O)COc1ccc(NC(=O)CCn2nc(-c3ccc(C)cc3)c3ccccc3c2=O)cc1,·,·,·,·,20%,·
COc1ccc(CCNC(=O)c2cc(-c3ccc(C)c(C)c3O)n[nH]2)cc1OC,71%,?,·,-7%,?,15µM*
Cc1ccc2cc(CN(Cc3ccco3)C(=O)C3CCCCC3)c(=O)[nH]c2c1C,-17%,1%,?,5%,?,6%
CN1CCN(S(=O)(=O)c2ccc(Cc3ccc(S(=O)(=O)N4CCN(C)CC4)cc3)cc2)CC1,103%,-4%,?,-1%,-18%,12µM*
COc1ccccc1CCNC(=O)c1cc(-c2ccncc2)nc2ccc(Br)cc12,-22%,0.89µM*,?,-5%,-3%,-10%
N=c1n(CCN2CCOCC2)c2ccccc2n1CC(=O)c1cccc([N+](=O)[O-])c1,129%,-14%,?,24%,-8%,?
N=c1n(CCN2CCOCC2)c2ccccc2n1CC(=O)c1ccc(Cl)c(Cl)c1,198%,?,12µM*,36%,4%,0.47µM*
SMILES,AmpC inh no detg,HCV inhibitor,Pf growth 48h,AMA1-RON2 inh,AmpC inh detg,Pf growth 96h
C=C(C)CNC(=S)NNC(=O)CCn1c2ccc(Cl)cc2c2cc(Cl)ccc21,-28%,-28%,2.3µM*,13%,-7%,45%
CCC(=O)N1CCc2cc(S(=O)(=O)NC(Cc3ccccc3)C(=O)Nc3cccc(OC)c3)ccc21 (stereo unspecified),·,·,·,·,0%,·
COC(=O)c1c(NC(=O)Cc2coc3cc(C)cc(C)c23)sc2c1CCC2,·,·,·,·,-7%,·
CCCc1nn2c(=O)cc(COC(=O)C3CCCCC3)nc2s1,·,·,·,·,3%,·
N#CCC(=O)N/N=C\c1cc(Br)ccc1OC/C=C/c1ccccc1,-43%,?,-7%,28%,4%,2.9µM*
COc1ccc(-c2[nH]c3ccccc3c2SCCNC(=O)c2ccc(S(=O)(=O)N(C)C)cc2)cc1,·,·,·,·,7%,·
Cc1cc(NS(=O)(=O)c2ccc(NC(=O)COc3c(C)ccc(C)c3C)cc2)nc(C)n1,·,·,·,·,14%,·
CCOC(=O)N1CCN(CC(O)COc2ccccc2C(C)C)CC1 (stereo unspecified),133%,-2%,?,-1%,-5%,?
Cc1cc(C)nc(SCc2nc3ncccn3c2Br)n1,-14%,8%,8.3µM*,-1%,?,4.1µM*
CCOC(=O)N1CCC(N2Cc3cccc(C(=O)N4CCN(c5cccc(Cl)c5)CC4)c3C2=O)CC1,33%,-3%,-13%,2%,-6%,?
Cc1cc(NC(=O)CSc2nc3ccccc3[nH]2)n(-c2ccccc2)n1,-16%,-27%,1.9µM*,-10%,-6%,4.7µM*
CCCCn1c(N)c(N(Cc2ccccc2OC)C(=O)c2cc(CC)c(C)s2)c(=O)[nH]c1=O,-37%,-24%,13µM*,0%[11.6 µM],?,?
COC(=O)c1ccc(-c2ccc(CNCC(O)c3ccccc3)o2)cc1 (stereo unspecified),-8%,13%,2.6µM*,-2%,?,12µM*
CCCCNC(=O)c1cccc(NC(=O)c2nsc3ccccc23)c1,·,·,·,·,-3%,·
Cc1c(C)c2c(OCC(=O)N[C@@H](C)C(=O)O)cc3c(c2oc1=O)CCC(C)(C)O3,-24%,3%,-7%,-7%,-1%,-12%
O=C(c1cc(-c2ccc(Br)cc2)n[nH]1)N1CCN(C(=O)c2ccccc2Br)CC1,112%,?,9.3µM*,26%,3%,-15%
Cn1cc(CN2CCN(CC(C)(C)C)C(CCO)C2)c2ccccc21 (stereo unspecified),-5%,4%,-10%,-6%,0%,1.5µM*
O=C(O)CCCCC1CCSS1 (stereo unspecified),16µM*,29%,0%,9%,50µM*,12%
Clc1cc(Cl)c(OCCCCn2cncn2)c(Cl)c1,34%,-5%,-11%,?,-13%,0.29µM*
Cc1ccccc1OCC(=O)Nc1ccccc1C(=O)N1CCCCC1,4%,-2%,6%,9%,4%,10µM*
COc1ccc(C(C(=O)NC(C)(C)C)N(C(=O)CNC(=O)c2cccs2)c2ccc(C(C)C)cc2)cc1OC (stereo unspecified),129%,-13%,12µM*,-5%,-13%,8.3µM*
COc1ccc([C@]23Cc4ccccc4C(O2)c2c(c4ccc(OC)cc4oc2=O)O3)cc1,-44%[11.4 µM],·,?,·,?,1.7µM*
